hgDAF-12 ag: hgDAF-12 agonism, primary luciferase screen; activation, % at 6.8 µM; HEK293 GAL4-hgDAF12 UAS-luciferase reporter, agonist luminescence; normalized to butyrate control; 370,000 tested, 1.8% active;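 active = activation above a cutoff set at the mean of all screened compounds plus 3 SD, cut at about 10% in these data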;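 note: 0% = DMSO wells and 100% = sodium butyrate wells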
DAX1 inh-1: inhibits human nuclear receptor DAX1. P51843. HEK293 Gal4-DAX1 luciferase reporter, luminescence. inhibition, % at 6.75 µM. 340,000 tested, 0.99% active. AID 504766;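 active = inhibition above the mean over all tested compounds plus 3 SD, cut at about 4.2% in these data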;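 note: 0% = DAX1-transfected cells with DMSO and 100% = empty-vector control cells with DMSO; inhibition shows as a rise in luminescence from relieved DAX1 repression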
Target sequence (P51843 207-470 limits assumed): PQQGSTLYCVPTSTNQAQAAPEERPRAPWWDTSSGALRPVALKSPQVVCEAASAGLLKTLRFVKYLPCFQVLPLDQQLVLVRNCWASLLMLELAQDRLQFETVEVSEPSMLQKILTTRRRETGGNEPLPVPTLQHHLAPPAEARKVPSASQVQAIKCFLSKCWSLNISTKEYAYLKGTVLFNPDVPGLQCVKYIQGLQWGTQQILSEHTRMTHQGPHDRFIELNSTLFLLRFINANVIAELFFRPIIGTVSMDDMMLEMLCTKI
DAX1 inh-2: blocks DAX1 repression of SF-1 activated StAR promoter. inhibition, % at 6.8 µM. 370,000 tested, 1.1% active. HEK293T StAR-luciferase reporter, SF-1/DAX-1 repression relief;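 active = inhibition above the mean over all tested compounds plus 3 SD, cut at about 3.6% in these data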;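 note: 0% = DAX-1 cells with DMSO and 100% = cells lacking DAX-1 with DMSO; higher inhibition means more luminescence from relief of DAX-1 repression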
hcDAF12 agonist: activators of H. contortus DAF-12 nuclear receptor; HEK293 hcDAF-12 lit1-tk-luc reporter, luminescence; 0% DMSO, 100% Δ7-dafachronic acid; activation, % at 6.8 µM; 370,000 tested, 1.4% active; AID 652067;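 active = activation above the mean of all tested compounds plus 3 SD, cut at about 5.5% in these data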;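 note: 100% = response to 3 µM Δ7-dafachronic acid high control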
SMARCA2 act: SMARCA2 function activation, primary screen; MG213 cells, MMTV-luciferase reporter, dexamethasone, overnight; activation, % at 9.1 µM; 370,000 tested, 1% active; AID 652017; in the data active = activation above about 7.8%;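 note: 0% = vehicle wells and 100% = reference activator wells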
ssDAF12 agonist: activates DAF-12 receptor from parasite S. stercoralis; HEK293 ssDAF-12/GRIP1 lit1-tk-luc reporter, luminescence; % of 3 µM dafachronic acid response; activation, % at 6.8 µM; 370,000 tested, 1% active;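 active = activation above the mean over all tested compounds plus 3 SD, cut at about 0.9% in these data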;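 note: 0% = DMSO-only wells and 100% = 3 µM delta7-dafachronic acid wells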
An asterisk follows results filed as active; nt = no result shown. Hits are enriched below; roughly 4.8% of the tested compounds scored in any of these assays.

SMILES	hgDAF-12 ag	DAX1 inh-1	DAX1 inh-2	hcDAF12 agonist	SMARCA2 act	ssDAF12 agonist
O=C(Nc1ccc(-c2cn3ccsc3n2)cc1)C1CC1	10	0	3	2	2	0
O=c1[nH]c(/C=C/c2ccccc2F)nc2ccccc12	11*	0	0	5	1	0
COc1cc(OC)c(Nc2cc(C)nc3nc(C)nn23)cc1Cl	-1	7.2*	0	-2	-1	-1
O=C(O)c1ccc2c(c1)N(Cc1ccc(F)cc1)C(=O)c1ccccc1S2	-2	5.0*	1	-2	-4	-2
O=S(=O)(c1cccs1)N1CN(Cc2ccco2)c2nc3ccccc3nc21	2	3	-1	0	0	0.9*
Cc1ccc(NC(=O)c2cc(S(=O)(=O)N3CCCCC3)c[nH]2)cc1Cl	-2	nt	0	-3	-2	-2
COC(=O)CC1C(=O)NCCN1C(=S)Nc1ccc(F)cc1 (centres undefined)	2	5.2*	0	1	-4	-1
COc1cc(N)c(Cl)cc1NC(=O)c1ccccc1	3	1	1	0	-2	-1
Cc1ccc(C(=O)C2CC2)c(C)c1	1	-1	-1	1	-2	3.1*
COC(=O)[C@]12C[C@H](CC(=O)N3CCOCC3)C(=O)N(CCc3ccc(OC)c(OC)c3)C1=C[C@H](C(C)(C)C)O[C@@H]2C	-2	nt	-1	-1	-4	-1
COc1ccc(C)c2sc(=NC(=O)c3ccc(C(C)=O)cc3)n(C)c12	13*	4.7*	2	2	3	0
CSc1ccccc1C(=O)NCCOc1ccccc1C	-1	-2	-1	-2	-3	-2
CC1CCc2nc(NC(=O)CN3CCN(c4ccc(F)cc4)CC3)sc2C1 (centres undefined)	2	6.6*	-1	-1	-1	-2
COc1ccc(-c2cc(C(=O)NC3CCCC3)no2)cc1	12*	3	2	6.5*	4	0
c1coc(-c2cc3nc(NCc4ccc5c(c4)OCO5)ccn3n2)c1	4	nt	0	1	1	-1
O=C(CCc1ccccc1)c1ccc2c(c1)OCCCO2	9	3	2	2	6	0
CCn1c(SCc2nc(-c3ccccc3)no2)nnc1-c1cccs1	-1	2	-1	0	-4	-2
Cc1cc(C)n2nc(SCC(=O)N3CCOCC3)nc2n1	0	0	1	-1	0	-2
COC(=O)[C@]12C[C@H](CC(=O)NCc3ccc(C)o3)C(=O)N(CCC3=CCCCC3)C1=C[C@H](C(C)C)O[C@@H]2C1CC1	-1	nt	0	-1	-4	2.1*
O=C(c1ccccc1)C1CC1c1ccccc1 (centres undefined)	5	1	1	0	0	0
Nc1cc[n+](CC(=O)c2ccccc2)cc1	-2	1	-1	-3	-1	-1
Cc1cc2nc(C(C)(C)C)c(Cc3ccsc3)n2c(C)c1Br	1	nt	4.1*	3	-5	0
COc1ccc(OC)c(C(=O)N/N=C/c2ccccn2)c1	8	4.6*	0	1	2	-1
Cn1nc(-c2ccccc2)c(C(=O)Nc2ccc(Cl)cc2)c1Cl	0	0	-1	-1	1	0
N#Cc1c(Cl)c(Cl)c2nnc(-c3ccc(Br)cc3)n2c1Cl	2	nt	-1	3	1	1.2*
SMILES	hgDAF-12 ag	DAX1 inh-1	DAX1 inh-2	hcDAF12 agonist	SMARCA2 act	ssDAF12 agonist
COc1ccc(COC(=O)C2CC(=O)N(Cc3ccccc3)C2)cc1 (centres undefined)	0	1	1	0	0	-1
COc1ccc(NC(=O)C2C3C=CC(C3)C2C(=O)O)cc1 (centres undefined)	-2	2	0	-2	2	-2
COc1ccc(Cl)cc1NC(=O)COC(C)=O	0	0	0	-1	-3	-2
Cc1ccc(C(=O)Oc2ccc(/C=C3\C(=N)N4N=C(N5CCOCC5)SC4=NC3=O)cc2)cc1	12*	1	0	2	5	-1
CC(C)=CC(=O)Nc1nc2ccc([N+](=O)[O-])cc2s1	13*	0	0	2	1	-1
COc1cc(C2C(C#N)=C(N)Oc3cc4c(cc32)OCO4)cc(OC)c1OC (centres undefined)	-1	1	4.4*	0	0	-1
Cc1ccccc1-n1nc2c(c1NC(=O)CC(C)C)CS(=O)C2 (centres undefined)	1	1	1	0	-1	-1
O=C(COC(=O)/C=C/c1ccc2c(c1)OCO2)Nc1ccccc1	3	0	1	-1	3	-1
CN(C)c1ccc(N=Nc2ccc(S(N)(=O)=O)cc2)cc1	11*	3	2	4	4	0
O=C(CSc1nnc(Cc2cc(=O)[nH]c(=O)[nH]2)n1-c1ccc(F)cc1)N1CCCCC1	6	7.9*	0	-1	-3	0
COC(=O)c1ccc(NC(=O)CNc2ccccc2)cc1	2	-1	1	0	0	-1
Cc1ccc(-c2nnn(CC(=O)NC3CCN(Cc4ccccc4)CC3)n2)cc1	-1	0	0	-1	0	-1
Cc1cc(C)c2c(=O)[nH]n(C3CCCCCC3)c2n1	1	2	0	-1	2	-1
CC1CCN(Cc2nnnn2CCCC(=O)NCCN2CCOCC2)CC1	1	0	0	-1	1	-1
COC1OC(CO)C(O)C(O)C1O (centres undefined)	-2	1	0	-1	1	-2
CCOc1ccc(C(=O)NCc2ccco2)cc1	5	3	0	2	0	0
Cc1ccc(-c2[nH]ncc2/C=N/n2c(COc3ccccc3C)nc3ccccc3c2=O)cc1	13*	-2	-1	0	2	-1
O=C(CSc1n[nH]c(=O)n1C1CC1)Nc1ccc(OC(F)(F)F)cc1	-1	-2	0	-1	-2	0
O=C1C(=O)N(CCN2CCOCC2)C(c2ccccc2)/C1=C(\O)c1ccc2c(c1)OCCO2 (centres undefined)	-2	1	4.0*	1	1	-1
CN1CCN(NC(=O)CN2C(=O)S/C(=C\c3c(Cl)cccc3Cl)C2=O)CC1	-1	5.2*	-1	0	-2	-1
O=C(COc1ccccc1)Nc1ccc(Cl)cn1	2	-1	1	0	0	0
COc1cccc(NC(=O)Cn2nnc(C(=O)Nc3ccccc3)c2N)c1	2	-1	-1	-1	1	1
O=c1c2ccccc2[nH]c(=S)n1CC1CCCO1 (centres undefined)	1	2	0	-1	3	-1
O=C(CN1C(=O)NC2(CCCCCC2)C1=O)c1ccc2c(c1)OCCO2	11*	2	2	6.4*	1	0
